Experimental data taken from ChEMBL document CHEMBL4513216, “Probing the Open Global Health Chemical Diversity Library for Multistage-Active Starting Points for Next-Generation Antimalarials” (ACS Infect Dis, 2020).
Among all 68,000 compounds or so, about 2,700 (4%) showed an effect of 50% or more. Many of the other results were omitted from the sample, so strong results are more common in it than they were.

system: Plasmodium berghei; assay: Screen against P. berghei liver stage (PbLuc), transformed with Luciferase, at 2uM; type: functional, HepG2; settings: tested at 2 uM

SMILES	INHIBITION
Cc1cc(C(=O)NC2CCN(CC(N)=O)CC2)nn1C(C)(C)C	61.06%
N#Cc1cccc(CN2CC[C@@H]3CN(c4ncccn4)CCO[C@@H]3C2)c1	14.94%
CCc1nc(CCNC(=O)Nc2ccc(C(=O)NC)cc2)cs1	-58.5%
Cc1nc(C(=O)N2CCCC(c3nc(C(C)C)cs3)C2)c[nH]1 (stereo unspecified)	77.56%
O=C(C1CCOCC1)N1C[C@H](OCc2cccnc2)[C@H]2COC[C@H]21	26.19%
Fc1cccc(CN2CCC(c3n[nH]c4ncccc34)CC2)c1F	12.36%
COc1ccc(C(C)N2CCN(Cc3nccn3C)CC2)cc1Cl (stereo unspecified)	18.31%
CCOCC(=O)N1C[C@@H]2CC[C@H]1CN(C(=O)c1ccncc1)C2	-3.87%
CN(C)c1ccc(CN2CCN(c3ccc(C#N)cc3)C(=O)C2)cn1	-13.81%
Cc1nsc(C(=O)NCCc2ccc(S(N)(=O)=O)cc2)n1	-43.28%
O=C(c1ccn(-c2cccc(F)c2)n1)N1CCN(CC2CC2)CC1	-40.27%
Cc1noc(-c2ccc(N3CCCC(C(N)=O)C3)nc2)n1 (stereo unspecified)	22.86%
Cc1cc(NCc2cc3n(n2)CCCN(C(=O)C2CCC2)C3)ncn1	19.13%
COc1cccc(CN(C)S(=O)(=O)N2CCOCC2)c1	11.97%
COc1ccc(C(=O)N2CCOCC2c2ccc(C)o2)cc1 (stereo unspecified)	39.93%
CCOCCn1c(=O)[nH]c2cc(C(=O)N(C)Cc3cc(C)[nH]n3)ccc21	14.24%
Cc1cc(C)cc(NC(=O)Nc2c(O)c3ccccc3oc2=O)c1	19.49%
Cc1ccc(C(=O)N2CCOCC2)cc1NCc1ccsc1	21.24%
O=C1CC2(CCSC2)C(=O)N1Cc1coc(-c2ccc(F)cc2)n1 (stereo unspecified)	-12.34%
CCn1ccnc1C1CCCN(C(=O)c2sc(C)nc2C)C1 (stereo unspecified)	58.56%
COC[C@@H]1CC[C@H]2[C@H](CCN2S(=O)(=O)c2cccc(F)c2)O1	9.46%
O=C(C1CCCN1Cc1nc(-c2ccco2)no1)N1CCSCC1 (stereo unspecified)	58.05%

SMILES	INHIBITION
CCN1CCCC12CCCN(c1ncccn1)C2 (stereo unspecified)	-23.31%
CN(CCOc1ccc(F)cc1)S(=O)(=O)c1cnn(C)c1	-11.34%
Cc1nn(C)c(N(C)C)c1CNCCC(=O)NC1CCCC1	41.76%
Cc1nc(N2CCOCC2)nc2c1COCC21CCN(CC2CC2)C1 (stereo unspecified)	-27.12%
Cn1c(CC2CCS(=O)(=O)C2)nnc1SCCOc1ccccc1F (stereo unspecified)	7.08%
Cc1occc1C(=O)N1CCOCC2(CCN(Cc3nccs3)C2)C1 (stereo unspecified)	3.85%
COCCN(Cc1ccc(C)o1)C(=O)Nc1ncc(C)s1	62.51%
Cc1noc(CCNS(=O)(=O)N2CCCC2c2ccco2)n1 (stereo unspecified)	51.76%
CCn1ccnc1CN1CCNCC1C (stereo unspecified)	-47.18%
CCCS(=O)(=O)N1C[C@H]2CC[C@@H](C1)N(Cc1cscn1)C2=O	36.28%
O=C1NC2(CCN(Cc3nccs3)CC2)CC1c1ccncc1 (stereo unspecified)	53.54%
CCCS(=O)(=O)N1CCC2(CCN(Cc3cccc(F)c3)C2=O)C1 (stereo unspecified)	-25.61%
COc1ccc(CN2CCC3(CCCN(c4ncc(F)cn4)C3)C2)cc1 (stereo unspecified)	-50.35%
CC(C)(C)NC(=O)CN1CCCC(c2ccc(C(=O)O)cc2)C1 (stereo unspecified)	31.27%
CCCC(=O)NS(=O)(=O)c1ccc(C#N)c(C(F)(F)F)c1	4.68%
CCc1nnsc1C(=O)N1CCCC1c1c(C)nn(C)c1OC (stereo unspecified)	-12.75%
O=C(CC1CCCC1)N1CCN(c2ccc(-n3cncn3)nn2)CC1	59.76%
CS(=O)(=O)N[C@@H]1CCO[C@]2(CCN(C(=O)c3cnccn3)C2)C1	9.14%
CN1CC(=O)N(c2ccccc2)CC12CCN(CC1CC1)C2 (stereo unspecified)	-8.23%
O=C1CCN(C(=O)C2(c3ccc(F)cc3)CCOCC2)CCN1	63.46%
Cc1ccc(CN2C[C@H](OCCN(C)C)[C@H]3COC[C@H]32)o1	15.36%
CC1CN(C(=O)CN(Cc2ccco2)Cc2cccs2)CCO1 (stereo unspecified)	26.78%

SMILES	INHIBITION
Cc1nc(C)n(CC2CCCCN2c2ccnc(-c3ccccc3)n2)n1 (stereo unspecified)	-22.89%
CCc1nnc(C(C)N(C)Cc2c(C)nn(-c3ccccc3)c2C)o1 (stereo unspecified)	63.1%
COc1ccc(CNc2nnc(CC(C)(C)C)o2)cc1C#N	55.36%
CCOc1ncccc1CNCc1c(C)nn(C)c1N(C)C	47.87%
O=C(Nc1ccc2c(c1)OCO2)Nc1cnn(C2CCOCC2)c1	-59%
O=C(Nc1cccnc1)[C@H]1CN(Cc2ccccn2)C[C@H]2OCC[C@@H]12	-43.55%
CCCn1cc(C(=O)NC(C)c2c(C)nn(CC)c2C)c(C)n1 (stereo unspecified)	51.19%
Cc1nsc(C(=O)NCCc2cccs2)n1	55.25%
CN(Cc1ccc(F)cc1C#N)CC(F)(F)F	4.12%
CC(C)C[C@H](NC(=O)Nc1ccc(F)c(Cl)c1)C(=O)O	-9.89%
CCc1nccn1C1CCCN(C(=O)c2cncnc2C)C1 (stereo unspecified)	4.41%
Cc1ccc(N2CCCC(NCC(=O)Nc3cc(C)no3)C2)nn1 (stereo unspecified)	6.3%
CN1CCN(c2ccccc2CNC(=O)CSC(F)(F)F)CC1	-14.36%
c1ccc(-c2nnn3c2COC(CNCC2CC2)C3)cc1 (stereo unspecified)	14.48%
CC(NCC(=O)Nc1ccc(N2CCCCCC2)cc1)c1cccs1 (stereo unspecified)	23.68%
COCCN(CC(F)F)c1cc(C(F)(F)F)nc2ncnn12	25.81%
Cn1cc(NC(=O)c2cc3c(s2)CCCC3)cn1	-56.09%
CCOc1ccc(NC(=O)N2CCOC(C(N)=O)C2)cc1C (stereo unspecified)	6.22%
O=C(c1ccccc1F)N1CCOC(c2nc(-c3ncccn3)no2)C1 (stereo unspecified)	-14.56%
Cc1nn(C)c(N(C)C)c1CNCc1cccnc1OC(C)C	53.98%
CCc1nnc2n1CCN(C(C(=O)N(CC)CC)c1ccccc1)C2 (stereo unspecified)	47.85%
CN1[C@H](CN2CCCC2)C[C@@H]2CN(C(=O)Cc3cccs3)CC[C@@H]21	10.62%

SMILES	INHIBITION
Fc1cccc(C(NCc2ncc[nH]2)c2ccccc2)c1 (stereo unspecified)	14.52%
COC(=O)C(C)(C)NC(=O)C1CC(=O)N(CC(C)C)C1 (stereo unspecified)	49.16%
CCn1cncc1CN(Cc1ccc(OC)cc1OC)CC1CCCO1 (stereo unspecified)	33.64%
Cc1ccc(CCNC(=O)NCc2cccc(OC(F)F)c2)cn1	-16.71%
Cn1cnnc1C1CCN(C(=O)CCCOc2ccccc2)CC1	23.31%
O=C(Nc1ccccc1)N1C[C@@H]2C[C@H](C(=O)N3CCOCC3)[C@H](C1)O2	24.15%
COc1ccc(C2CCN(Cc3cscn3)CC2)cc1	56.84%
COC1CCN(C(=O)CCn2cccn2)CC1	26.61%
O[C@@H]1C[C@@H](c2nc(-c3cccnc3)no2)N(C2CCOCC2)C1	-14.24%
COc1ncc(C(F)(F)F)c(C(=O)O)c1Cl	30.38%
COc1ccc(-n2cnnc2CC2CCNCC2)cc1	-22%
CO[C@@H]1CC[C@H]2[C@H]1OCCN2CCOCc1ccccc1	3.11%
COc1ccc(F)cc1C(=O)C1CCCN(Cc2ccc(C)s2)C1 (stereo unspecified)	49.02%
O=C(c1ccc(F)c(F)c1)N1C[C@H]2CNC[C@H]2C1	-9.69%
COc1c(C)cnc(CNC(=O)CCOCc2ccccc2)c1C	65.76%
COc1ccc(OCc2cc(C(=O)N3CCSCC3)n[nH]2)c(Cl)c1	8.48%
COc1ccccc1CC(=O)N1CCCC(n2nc(C)nc2C)C1 (stereo unspecified)	59.23%
COCCN(Cc1ccoc1)S(=O)(=O)c1ccc(OC)c(Cl)c1	1.04%
c1cncc(COC2COC3(CCN(c4cnccn4)CC3)C2)c1 (stereo unspecified)	-16.36%
CCc1nnc2n1CCN(C(=O)c1ccc3nc(C)c(C)nc3c1)C2	-72.78%
CN(CCCNC(=O)c1ccc(C#N)cc1)CC(F)(F)F	26.11%
O=C(NCCNCc1cccc2c1OCCCO2)C1CCCC1	77.72%

SMILES	INHIBITION
CC(=O)N1CCN(C(=O)c2[nH]nnc2Nc2ccccc2F)CC1	-66.39%
O=C1N(Cc2ccc(F)c(F)c2)CCCC12CCN(C1CCCC1)C2 (stereo unspecified)	23.18%
COC(=O)c1ccc(C(=O)NCc2ccco2)nc1	-44.93%
Cc1cccc(-c2nc(C)nn2CC(=O)NC(C)C)c1	-15.28%
CCOc1ncccc1Cn1cc(-c2nccn2C)nn1	-3.38%
Cn1nc(-c2ccccc2)cc1[C@H]1CN2CC[C@H]1C[C@@H]2CNS(C)(=O)=O	62.25%
O=C(c1ccco1)N1CCC2(CCCN(c3ncccn3)C2)C1 (stereo unspecified)	-18.02%
CC(C)c1nnc2sc(CC3CN(Cc4ccccc4)CCO3)nn12 (stereo unspecified)	23.33%
CCN(CCO)C[C@@H]1CN(c2cc(C(F)(F)F)cc(C)n2)C[C@@H]1CO	14.59%
O=C(CCN1CCC(C(=O)c2cc(F)ccc2F)CC1)NC1CC1	34.93%
CCn1ccnc1CN1CCN(c2nccc(OC)n2)CC1C (stereo unspecified)	72.05%
Cc1ccc2nc(C3CCCN3Cc3nnc(C)s3)[nH]c2c1 (stereo unspecified)	78.16%
CCN(C(=O)c1cc(C)nc2ccccc12)C1CC(=O)NC1=O (stereo unspecified)	10.93%
CCN(CCn1cccn1)Cc1nc(-c2ccc(F)cc2)oc1C	-11.66%
CCn1cc(NC(=O)C2CCN(Cc3noc(C(C)C)n3)CC2)cn1	-8.7%
COc1cccc(OCC2CCCN(C(=O)c3cnn(C)c3)C2)c1 (stereo unspecified)	29.13%
CC(C)C[C@H](N)COc1cccc(F)c1Oc1ccc(Cl)cc1	32.24%
CN(c1ccc(CNC(=O)c2ccc(O)nc2)cc1)C1CCCCC1	51.76%
